Records with an inconclusive call do not appear. A number with no mark means an inactive call. Activity calls are given as the source filed them. Calls come from the whole dose curve; as a rule, active = well fitted cell-killing curve with a large enough effect in the repeat runs; inconclusive = weak or mixed curves, or effect the other way; inactive = flat fitted curve, though single readings scatter.
% is set by controls: 0 for no effect and ±100 for the full control effect; potency is the fitted concentration of half-maximal effect.

This test is described as follows: qHTS assay to identify small molecule agonists of the estrogen receptor beta (ER-beta) signaling pathway - cell viability counter screen (AID 1259380). Note: nearly all actives have a fitted effect of over 30% in size. The following applies: ER-beta-bla HEK293T viability, CellTiter-Glo luminescence, 16 h; series mostly up to 92.4 µM; activity change, negative = cytotoxicity: at the top concentration. From the text: National Center for Advancing Translational Sciences [NCATS]
NIH Chemical Genomics Center [NCGC]
U.S. Environmental Protection Agency [EPA]
National Institutes of Environmental Health Sciences [NIEHS]
National Toxicology Program [NTP]
U.S. Food and Drug Administration [FDA]
Estrogen receptor (ER), a nuclear hormone receptor, plays an important role in development, metabolic homeostasis and reproduction. Two subtypes of ER, ER-alpha and ER-beta, have similar expression patterns with some uniqueness in both types. Endocrine disrupting chemicals (EDCs) and their interactions with steroid hormone receptors like ER causes disruption of normal endocrine function. To identify the compounds that activate ER signaling, an ER beta-UAS-bla GripTite cell line (Life Technologies, Madison, WI, USA) containing a beta-lactamase reporter gene under the control of an UAS response element was used to screen Tox21 10K compound library. The cytotoxicity of the Tox21 compound library against the ER-beta-bla cell line was tested in parallel by measuring the cell viability using CellTiter-Glo assay in the same wells.
Tox21 Assay Protocol Summary:
ER-beta-UAS-bla HEK293T cells were dispensed at 2,000 cells/5 uL of assay medium containing 2% charcoal stripped FBS per well into black wall/clear-bottom 1536-well plates using a Multidrop Combi (ThermoFisher Scientific, Waltham, MA) dispenser. After the assay plates were incubated at a 37C and 5% CO2 for 6 hr, 23 nL of compounds dissolved in DMSO, positive controls or DMSO only was transferred to the assay plate by a Pintool station (Kalypsys, San Diego, CA). The plates were incubated at 37C and 5% CO2 for 16 hr. Then 1 uL of LiveBLAzerTM B/G FRET substrate was added using a BioRAPTR FRD (Flying Reagent Dispenser, Aurora Discovery, San Diego, CA) and then the plates were incubated at room temperature for 2 hours, and fluorescence intensity was measured by an Envision plate reader (PerkinElmer, Shelton, CT). For cell viability readout that measures cytotoxicity, 4 uL/well of CellTiter-Glo reagent was added into the assay plates using a FRD. After 30 min incubation at room temperature, the luminescence intensity in the plates was measured using a ViewLux (PerkinElmer) plate reader.
Background: Quantitative high-throughput screening tests each substance at several concentrations.
Take `CCCCCC1CCC(=O)O1` (stereo not given): the “activity change, negative = cytotoxicity” value was -0.0607%.
On the same count and under the same terms, to `CCCCCCCCC(=O)OCC(C)OC(=O)CCCCCCCC` (stereo not given) belongs 0.443%; to `C=CC(=O)NC(C)(C)C`, 0.313%; to `N#C[C@@H]1CC(F)(F)CN1C(=O)CNC1CC2CCC(C1)N2c1ncccn1` (stereo not given in full), -0.901%.
For `C=C[Si](OCC)(OCC)OCC`, the “activity change, negative = cytotoxicity” value is 7.45%.
As for `Cc1cccc(C)c1NC(=O)CN1CCCC1`, the “activity change, negative = cytotoxicity” value was -0.357% [at 42.5 µM].
Turning to `Cc1ccc(S(=O)(=O)NC(=O)NC2CCCC2)cc1`, the “activity change, negative = cytotoxicity” value was -0.996% [at 42.5 µM].
Regarding `C/C(=C(\CCO)SS/C(CCO)=C(\C)N(C=O)Cc1cnc(C)nc1N)N(C=O)Cc1cnc(C)nc1N`, the “activity change, negative = cytotoxicity” value was 2.97% [at 42.5 µM].
As to `O=C(OCCOCCOCCOC(=O)c1ccccc1)c1ccccc1`, the “activity change, negative = cytotoxicity” value is -5.72%.
For the molecule `O=C(OC1C[C@H]2CC[C@@H](C1)[N+]21CCCC1)C(O)(c1ccccc1)c1ccccc1` (stereo not given in full), the “activity change, negative = cytotoxicity” value is -14.3% [at 42.5 µM].
As to `O=C1c2ccccc2C(=O)C1c1ccc2ccccc2n1`, the “activity change, negative = cytotoxicity” value is -14.9% [at 42.5 µM].
For `O=C(O)c1cc(C(=O)O)c(C(=O)O)cc1C(=O)O`, the “activity change, negative = cytotoxicity” value was -0.941%.
`FC(F)(Cl)C(F)(Cl)Cl`: the “activity change, negative = cytotoxicity” value is 4.55%.
On to `CC[C@H](NC(C)C)[C@H](O)c1ccc(O)c2[nH]c(=O)ccc12`, for which the “activity change, negative = cytotoxicity” value is 1.7% [at 42.5 µM].
Same read-out and setting: to `CCCCCCCCCCCC(=O)OCC` belongs 6%.
Same read-out and setting: to `S=c1[nH][nH]c(=S)s1` belongs -5.73%; to `CNc1ccccc1`, 3.02%.
`C(/C=C/C=C/Nc1ccccc1)=Nc1ccccc1`: the “activity change, negative = cytotoxicity” value was -0.593%.
In the case of `CCCCCCCCCC(C)C=O` (stereo not given), the Potency was 48.6 µM (active).
As to `OCCCO`, the “activity change, negative = cytotoxicity” value was 2.41%.
The same measure, in the same setting: to `CCCC(=O)OCc1ccccc1` belongs 11.3%.
`Cc1c(Cl)cccc1Nc1ccccc1C(=O)O`: the “activity change, negative = cytotoxicity” value is -2.46% [at 42.5 µM].
Turning to `CCN(CC)CC(=O)OCC(=O)[C@@]1(O)CC[C@H]2[C@@H]3CCC4=CC(=O)CC[C@]4(C)[C@H]3[C@@H](O)C[C@@]21C`, the “activity change, negative = cytotoxicity” value was -6.59% [at 42.5 µM].
Regarding `O=C(Cl)c1cc(Cl)cc(Cl)c1`, the “activity change, negative = cytotoxicity” value is 6.55%.
For `COc1ccc(/C=C/c2cc(OC)cc(=O)o2)cc1`, the “activity change, negative = cytotoxicity” value is -6.18% [at 42.5 µM].
Turning to `Cc1cc(SC2=C(O)C[C@@](CCc3ccc(N)cc3)(C(C)C)OC2=O)c(C(C)(C)C)cc1CO`, the “activity change, negative = cytotoxicity” value was 0.309%.
As to `C=CC(=O)OCCCCCCCCCC`, the “activity change, negative = cytotoxicity” value is 7.42%.
Turning to `CC(C)CC(C)(C)C`, the Potency is 35.7 µM (active).
Turning to `CCOc1ccc2c(c1)C(C)CC(C)(C)N2` (stereo not given), the “activity change, negative = cytotoxicity” value is -1.52%.
Regarding `O=C1C=CCCC1`, the “activity change, negative = cytotoxicity” value is 3.33%.
Regarding `CCCCCCCCCCCCSCCOCCO`, the “activity change, negative = cytotoxicity” value is -6.26% [at 42.5 µM].
Turning to `O=C(O)c1cc(C(=O)O)cc([N+](=O)[O-])c1`, the “activity change, negative = cytotoxicity” value is -0.856%.
In the case of `CCC(C)CCCC(C)(C)O` (stereo not given), the “activity change, negative = cytotoxicity” value was 3.94%.
Consider `CCOCCn1c(N2CCCN(C)CC2)nc2ccccc21`, for which the “activity change, negative = cytotoxicity” value was -0.125% [at 42.5 µM].
As to `COc1cc(C)c(Cc2cnc(N)nc2N)cc1OC`, the “activity change, negative = cytotoxicity” value is 5.41% [at 42.5 µM].
With `CCOc1ccc(NC(C)=O)cc1N`, the “activity change, negative = cytotoxicity” value is 7.4%.
`O=[N+]([O-])c1ccc(Cl)cc1Cl`: the “activity change, negative = cytotoxicity” value is -0.562%.
As to `O=P(c1ccccc1)(c1ccccc1)c1ccccc1`, the “activity change, negative = cytotoxicity” value is -8.37%.
Take `CCCCOC(=O)C(C)Oc1ccc(Oc2ccc(C(F)(F)F)cn2)cc1` (stereo not given): the “activity change, negative = cytotoxicity” value is 4.26%.
On to `O=C(Nc1ccccc1)c1cc([N+](=O)[O-])ccc1Cl`, for which the “activity change, negative = cytotoxicity” value is 1.29%.

(Values after PubChem BioAssay (Tox21).)
